# Assay results from PubChem BioAssay (Tox21).
# Where “and” joins values, the source holds several entries; their conditions need not be identical. Identical values can stand only once. Inconclusive results are not listed. Where a call stands in place of a potency, no number is given. Some structures have more than one record in an assay (separate samples or runs), and their calls can disagree. Calls of active or inactive are those of the source. Unless noted, calls follow the shape of the dose curve; as a rule, active = well fitted curve in the direction sought with a large enough effect in the repeat runs; inconclusive = weak or mixed curves; inactive = no such curve, though single readings can be large; an effect the other way counts as inactive or inconclusive.
# Tests used:
# [1] = qHTS RealTime-Glo MT Cell Viability Assay in HepG2 cells - 24 hour (AID 1224867); also: nearly all actives have a fitted effect of over 50% in size
# How it was run: (§1)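 Compound treatment began 5 h after plating HepG2 cells (600/well) with NanoLuc luciferase and prosubstrate. Plates stayed at 37 C for 40 h; luminescence was captured at six time points, 0 h through 40 h.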
# [2] = qHTS RealTime-Glo MT Cell Viability Assay in HEK293 cells - 32 hour (AID 1224868); also: top concentration of the series differs between compounds; nearly all actives have a fitted effect of over 50% in size
# How it was run: (§2)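 Quantitative high-throughput screen of the Tox21 10K library in HEK293: cells and RealTime-Glo reagents plated together, compound added at 5 h, luminescence monitored through 40 h at 37 C.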
# [3] = A CellTox Green Cytotoxicity Assay to monitor cytotoxicity in HEK293 cells - 0 hour (AID 1224869); also: nearly all actives have a fitted effect of over 50% in size; also: potency is read from the fitted curve at half-maximal effect
# How it was run: (§3)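 Read-out: fluorescence of a cell-impermeant cyanine dye staining DNA of dead cells, proportional to cytotoxicity. HEK293, 600 cells/well with reagent, compound (23 nL DMSO) added after 5 h; reads at 0, 8, 16, 24, 32, 40 h.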
# [4] = qHTS RealTime-Glo MT Cell Viability Assay in HepG2 cells - 40 hour (AID 1224870); also: nearly all actives have a fitted effect of over 50% in size
# How it was run: (§4)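 HepG2 cells (600/well) mixed with RealTime-Glo MT reagent, settled 5 h at 37 C/5% CO2 before compound addition. Nonlytic NanoLuc luminescence from viable-cell prosubstrate reduction read repeatedly during 40 h treatment at 37 C.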
# [5] = A CellTox Green Cytotoxicity Assay to monitor cytotoxicity in HEK293 cells - 40 hour (AID 1224871); also: nearly all actives have a fitted effect of over 45% in size; also: potency is read from the fitted curve at half-maximal effect
# How it was run: as §3
# [6] = qHTS RealTime-Glo MT Cell Viability Assay in HEK293 cells - 16 hour (AID 1224872)
# How it was run: as §2
# [7] = qHTS RealTime-Glo MT Cell Viability Assay in HepG2 cells - 8 hour (AID 1224873); also: nearly all actives have a fitted effect of over 55% in size
# How it was run: as §4
# [8] = qHTS RealTime-Glo MT Cell Viability Assay in HEK293 cells - 40 hour (AID 1224874); conditions: RealTime-Glo luminescence; max response: stronger effect = lower value; also: nearly all actives have a fitted effect of over 50% in size
# How it was run: (§5)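 Luminescence readout at each listed time point; HEK293, 600 cells/well, RealTime-Glo MT reagent added with cells; compounds pinned (23 nL in DMSO) after 5 h at 37 C; continuous culture at 37 C.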
# [9] = A CellTox Green Cytotoxicity Assay to monitor cytotoxicity in HepG2 cells - 16 hour (AID 1224876); also: nearly all actives have a fitted effect of over 45% in size; also: potency is read from the fitted curve at half-maximal effect
# How it was run: (§6)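 HepG2, 600 cells/well premixed w/ CellTox Green; 5 h settle, 37 C/5% CO2; pintool cpd add (DMSO); 37 C, 40 h; fluorescence read at 0, 8, 16, 24, 32, 40 h.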
# [10] = qHTS RealTime-Glo MT Cell Viability Assay in HepG2 cells - 32 hour (AID 1224877); also: nearly all actives have a fitted effect of over 55% in size
# How it was run: as §1
# [11] = A CellTox Green Cytotoxicity Assay to monitor cytotoxicity in HepG2 cells - 24 hour (AID 1224878); also: nearly all actives have a fitted effect of over 45% in size; also: potency is read from the fitted curve at half-maximal effect
# How it was run: as §6
# [12] = A CellTox Green Cytotoxicity Assay to monitor cytotoxicity in HepG2 cells - 40 hour (AID 1224879); also: nearly all actives have a fitted effect of over 40% in size; also: potency is read from the fitted curve at half-maximal effect
# How it was run: as §6
# [13] = qHTS RealTime-Glo MT Cell Viability Assay in HEK293 cells - 0 hour (AID 1224880); also: top concentration of the series differs between compounds; nearly all actives have a fitted effect of over 45% in size
# How it was run: as §5
# [14] = A CellTox Green Cytotoxicity Assay to monitor cytotoxicity in HEK293 cells - 32 hour (AID 1224881); also: nearly all actives have a fitted effect of over 40% in size; also: potency is read from the fitted curve at half-maximal effect
# How it was run: as §3
# [15] = A CellTox Green Cytotoxicity Assay to monitor cytotoxicity in HepG2 cells - 0 hour (AID 1224882); also: nearly all actives have a fitted effect of over 35% in size; also: potency is read from the fitted curve at half-maximal effect
# How it was run: as §6
# [16] = A CellTox Green Cytotoxicity Assay to monitor cytotoxicity in HepG2 cells - 32 hour (AID 1224883); also: nearly all actives have a fitted effect of over 50% in size; also: potency is read from the fitted curve at half-maximal effect
# How it was run: as §6
# [17] = qHTS assay to identify small molecule antagonists of the estrogen related receptor (ERR) signaling pathway from Tox21 library (AID 1224848); also: nearly all actives have a fitted effect of over 50% in size
# How it was run: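 Compounds dissolved in DMSO are pin-transferred onto ERR reporter cells (2,000 per well) that have settled for 6 h at 37 C. Plates then incubate 18 h at 37 C before ONE-Glo luciferase reagent and a luminescence read 30 min later.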
# [18] = qHTS assay to identify small molecule agonists of the estrogen related receptor (ERR) signaling pathway from Tox21 library (AID 1224849; calls by dose curve; also: nearly all actives have a fitted effect of over 15% in size); conditions: ERR reporter cell line, ONE-Glo luciferase, 18 h; at 92.4 µM (top of the series)
# How it was run: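 Luminescence readout (ONE-Glo, 30 min RT) after 18 h compound exposure at 37 C of NTP-supplied ERR reporter cells; cells were plated 6 h before compound addition by pin tool.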
# [19] = A CellTox Green Cytotoxicity Assay to monitor cytotoxicity in HEK293 cells - 24 hour (AID 1224875); also: nearly all actives have a fitted effect of over 45% in size
# How it was run: as §3
SMILES,outcome [1],Potency [2],Potency [3],outcome [4],Potency [5],outcome [6],outcome [7],max response [8],Potency [9],outcome [10],Potency [11],Potency [12],outcome [13],Potency [14],Potency [15],Potency [16],Potency [17],"activity change, positive = activation [18]",Potency [19]
C1CN2CCN1CC2,inactive,inactive,inactive and 21.9 µM (active),inactive,inactive and 17.4 µM (active),inactive,inactive,1.08% (inactive) and 21.8% (inactive),inactive and 21.9 µM (active),inactive,inactive and 21.9 µM (active),inactive and 21.9 µM (active),inactive,inactive and 21.9 µM (active),inactive and 21.9 µM (active),inactive and 21.9 µM (active),–,–,–
O=[N+]([O-])c1ccc(Oc2ccc(Cl)cc2Cl)cc1,inactive,–,inactive,inactive,inactive,–,inactive,–,inactive,inactive,inactive,inactive,inactive,inactive,inactive,inactive,inactive,-5.45% (inactive) and -4.04% (inactive),inactive
Cc1[nH]c(=O)n(C(C)(C)C)c(=O)c1Cl,inactive,inactive,inactive,inactive,inactive,inactive,inactive,-2.63% (inactive) and 1.93% (inactive),inactive,inactive,inactive,inactive,inactive,inactive,inactive,inactive,–,–,inactive
CC(C)C#N,inactive,inactive,inactive,inactive,inactive,inactive,inactive,8.8% (inactive) and 1.31% (inactive),inactive,inactive,inactive,inactive,inactive,inactive,inactive,inactive,–,–,inactive
CC(C)C1(C)N=C(c2nc3ccccc3cc2C(=O)O)NC1=O (configuration not stated),inactive,inactive,inactive,inactive,inactive,inactive,inactive,4.12% (inactive) and 2.1% (inactive),inactive,inactive,inactive,inactive,inactive,inactive,inactive,inactive,inactive,3.26% (inactive) and 5.33% (inactive),inactive
O=[N+]([O-])c1ccc([As](=O)(O)O)cc1,inactive,inactive,inactive,inactive,inactive,inactive,inactive,0.69% (inactive) and 11.7% (inactive),inactive,inactive,inactive,inactive,inactive,inactive,inactive,–,–,–,inactive
Oc1ccccc1Cl,inactive,inactive,inactive,inactive,inactive,inactive,inactive,9.22% (inactive) and 18.7% (inactive),inactive,inactive,inactive,inactive,inactive,inactive,inactive,–,–,–,inactive
O=C1CCCN1,inactive,inactive,inactive,inactive,inactive,inactive,inactive,1.24% (inactive) and -5.73% (inactive),inactive,inactive,inactive,inactive,inactive,inactive,inactive,inactive,–,–,inactive
CC1C=[C-]C=C1.[C-]#[O+].[C-]#[O+].[C-]#[O+].[Mn],inactive,inactive,inactive,inactive,inactive,inactive,inactive,5.97% (inactive) and 3.98% (inactive),inactive,inactive,inactive,inactive,inactive,inactive,inactive,–,–,–,inactive
CC(C)=C[C@@H]1[C@@H](C(=O)OCc2coc(Cc3ccccc3)c2)C1(C)C,inactive,inactive,inactive,inactive,inactive,inactive,inactive,-1.11% (inactive) and 8.33% (inactive),inactive,inactive,inactive,inactive,inactive,inactive,inactive,–,–,–,inactive
Cc1ccc(N)cc1N,inactive,–,inactive,inactive,inactive,inactive,inactive,14.6% (inactive),inactive,inactive,inactive,inactive,inactive,inactive,inactive,inactive,inactive,49% (active),inactive
OCCN(CCO)CCO,inactive,inactive,inactive,inactive,inactive,inactive,inactive,-6.59% (inactive) and 8.79% (inactive),inactive,inactive,inactive,inactive,inactive,inactive,inactive,inactive,–,–,inactive
C=CC(N)=O,inactive,inactive,inactive,inactive,inactive,inactive,inactive,0.5% (inactive) and -10.4% (inactive),inactive,inactive,inactive,inactive,inactive,inactive,inactive,inactive,inactive,7.14% (inactive),inactive
CCC[N+](=O)[O-],inactive,inactive,inactive,inactive,38.2 µM (active) and inactive,inactive,inactive,7.7% (inactive),inactive,inactive,24.1 µM (active) and inactive,24.1 µM (active) and inactive,inactive,inactive,inactive,21.5 µM (active) and inactive,–,–,inactive
